Results filed as inconclusive are left out. Active and inactive are the calls of the source. Rule for the calls: active = hit-call score of the fitted dose curve at least 0.9, where 1 is the maximum; inconclusive = response in the unintended direction; inactive = score below 0.9.
Tested on: not listed separately
Test: CCTE_Deisenroth_AIME_384WELL_CTox_Active: Cytotoxicity Assessment (CTOX) in CCTE's 384-well Estrogen Receptor Transactivation Assay with AIME metabolic competence (metabolism positive), Deisenroth Lab (AID 2284037);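 note: chemicals first conditioned 2 h by alginate-bound induced rat liver S9 before cells; activity means signal loss indicating cell death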
Summary of the method: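 VM7Luc4E2 breast cells received medium pre-incubated 2 h with chemical over alginate microspheres holding induced male Sprague Dawley rat liver S9; viability read 24 h later by protease-substrate fluorescence. Loss of signal, bidirectional fit, 0.002–200 uM.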

Compound	outcome
Cc1ccc2ncccc2c1	inactive
C[C@]12C=CC(=O)C=C1CC[C@@H]1[C@@H]2C(=O)C[C@@]2(C)[C@H]1CC[C@]2(O)C(=O)CO	inactive
CCCCCCCCCCO	inactive
CNCc1cc(F)ccc1Oc1ccc(Cl)c(Cl)c1	inactive
CNC(=O)[C@H]1O[C@@H](n2cnc3c(NCc4cc(Cl)ccc4OCc4cc(C)no4)ncnc32)[C@H](O)[C@@H]1N	inactive
COc1cc(C=O)ccc1O	inactive
Nc1ccc2c(c1)C(=O)c1ccccc1C2=O	inactive

Molecular target: Estrogen receptor (Homo sapiens) (UniProt P03372)
Test: CCTE_Deisenroth_AIME_384WELL_LUC_Inactive: CCTE's 384-well Estrogen Receptor Transactivation Assay without AIME metabolic competence (ERTA luciferase; metabolism negative), Deisenroth Lab (AID 2284038);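 note: hits raise estrogen receptor luciferase signal so potencies reflect agonists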
Summary of the method: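 Metabolism-negative mode: chemicals (10-point, 0.002–200 uM) held 2 h with alginate-water microspheres, then conditioned medium applied to VM7Luc4E2 cells for 24 h. Luciferase induction referenced to 17beta-estradiol.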

Chain of Estrogen receptor (Homo sapiens) (P03372 whole entry, looked up): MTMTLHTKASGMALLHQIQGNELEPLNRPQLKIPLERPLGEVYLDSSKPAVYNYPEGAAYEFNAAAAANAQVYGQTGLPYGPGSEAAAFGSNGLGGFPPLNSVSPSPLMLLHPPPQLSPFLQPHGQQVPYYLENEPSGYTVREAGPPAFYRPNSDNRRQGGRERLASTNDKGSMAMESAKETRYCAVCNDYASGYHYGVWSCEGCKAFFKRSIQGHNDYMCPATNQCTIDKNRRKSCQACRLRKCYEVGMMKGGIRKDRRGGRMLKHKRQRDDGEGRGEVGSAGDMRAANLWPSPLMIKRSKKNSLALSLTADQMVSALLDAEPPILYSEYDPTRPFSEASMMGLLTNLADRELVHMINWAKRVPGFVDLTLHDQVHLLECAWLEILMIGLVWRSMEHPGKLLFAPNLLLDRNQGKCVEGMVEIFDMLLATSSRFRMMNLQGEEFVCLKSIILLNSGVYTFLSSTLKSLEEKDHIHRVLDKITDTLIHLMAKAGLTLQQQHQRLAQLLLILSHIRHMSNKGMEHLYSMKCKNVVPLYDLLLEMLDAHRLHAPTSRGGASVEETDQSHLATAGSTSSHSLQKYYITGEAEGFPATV

Compound	outcome	AC50
Cc1ccc2ncccc2c1	inactive	–
C[C@]12C=CC(=O)C=C1CC[C@@H]1[C@@H]2C(=O)C[C@@]2(C)[C@H]1CC[C@]2(O)C(=O)CO	inactive	–
CC1(C)CC(N=C=O)CC(C)(CN=C=O)C1 (stereo not drawn)	inactive	–
CCNc1cccc(C)c1	inactive	–
Clc1cc(Cl)c(Cl)cc1Cl	inactive	–
COc1ccc(C)cc1N	inactive	–
CCCCCCCCCCO	inactive	–
CCCCCC(=O)O	inactive	–
CCCCCCC(=O)OCC	inactive	–
Cc1ccc(C)c(C)c1	inactive	–
CNC(=O)[C@H]1O[C@@H](n2cnc3c(NCc4cc(Cl)ccc4OCc4cc(C)no4)ncnc32)[C@H](O)[C@@H]1N	inactive	–
COc1cc(C=O)ccc1O	inactive	–
CC1=C(/C=C/C(C)=C/C=C/C(C)=C/CO)C(C)(C)CCC1	inactive	–
Nc1ccc2c(c1)C(=O)c1ccccc1C2=O	–	11.2 µM (active)
CCCCCCCC=O	–	25.7 µM (active)
Cc1ccc(C(C)C)c(O)c1	inactive	–

— PubChem BioAssay (EPA / NIEHS)
